Source: PubChem BioAssay (Tox21)
Results filed as inconclusive are left out. The source made the active and inactive calls. Unless noted, the call rests on the fitted dose curve; in most records, active means well fitted curve in the direction sought with a large enough effect in the repeat runs; inconclusive means weak or mixed curves; inactive means no such curve, though single readings can be large; an effect the other way counts as inactive or inconclusive.

Key:
[1] = A CellTox Green Cytotoxicity Assay to monitor cytotoxicity in HepG2 cells - 0 hour (AID 1224882); further: nearly all actives have a fitted effect of over 35% in size
Method in brief: (§1)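 Read-out is fluorescence of a cyanine dye excluded from live cells that stains DNA of dead HepG2 cells, with signal proportional to cytotoxicity. Plates were read at 0, 8, 16, 24, 32 and 40 h after compound addition.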

[2] = A CellTox Green Cytotoxicity Assay to monitor cytotoxicity in HepG2 cells - 32 hour (AID 1224883); further: nearly all actives have a fitted effect of over 50% in size
Method in brief: as §1

[3] = qHTS RealTime-Glo MT Cell Viability Assay in HEK293 cells - 24 hour (AID 1224886); further: top concentration of the series differs between compounds; nearly all actives have a fitted effect of over 50% in size
Method in brief: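 Homogeneous bioluminescent viability format in HEK293 cells (600 cells/well). Following 5 h at 37 C/5% CO2, 23 nL compound was pintooled; the signal was measured repeatedly during 40 h incubation.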

[4] = qHTS RealTime-Glo MT Cell Viability Assay in HEK293 cells - 8 hour (AID 1224887); further: top concentration of the series differs between compounds; nearly all actives have a fitted effect of over 50% in size
Method in brief: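 Cells were seeded together with NanoLuc luciferase and a prosubstrate that viable cells reduce to a luciferase substrate. After a 5 h incubation at 37 C/5% CO2, compounds were added and luminescence was measured repeatedly during 40 h of treatment.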

[5] = A CellTox Green Cytotoxicity Assay to monitor cytotoxicity in HEK293 cells - 16 hour (AID 1224888); further: nearly all actives have a fitted effect of over 35% in size
Method in brief: (§2)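 Nonlytic real-time cytotoxicity: HEK293 + CellTox Green reagent plated, 5 h preincubation, pintool compound addition (23 nL in DMSO), 37 C for 40 h, fluorescence measured at successive time points.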

[6] = qHTS RealTime-Glo MT Cell Viability Assay in HepG2 cells - 0 hour (AID 1224889); further: nearly all actives have a fitted effect of over 50% in size
Method in brief: (§3)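 Cell number in HepG2 cultures estimated from NanoLuc luminescence generated by metabolic reduction of a prosubstrate by living cells. The homogeneous, nonlytic format allowed repeated reads at 0, 8, 16, 24, 32 and 40 h of compound exposure.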

[7] = A CellTox Green Cytotoxicity Assay to monitor cytotoxicity in HepG2 cells - 8 hour (AID 1224890); further: nearly all actives have a fitted effect of over 45% in size
Method in brief: as §1

[8] = qHTS assay to identify small molecule antagonists of the estrogen receptor alpha (ER-alpha) signaling pathway using the BG1 cell line in the presence of 0.1 nM 17-beta-estradiol - cell viability counter screen (AID 1259241); further: nearly all actives have a fitted effect of over 40% in size
Method in brief: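 VM7Luc4E2 cells (endogenous full-length ER-alpha, 4xERE-luciferase), cultured 5 days in charcoal-stripped serum, exposed to compounds with 0.1 nM 17beta-estradiol (final) for 22 hr at 37C. Viability read in same wells as live-cell protease fluorescence after 30 min.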

[9] = qHTS assay to identify small molecule antagonists of the androgen receptor (AR) signaling pathway using the MDA cell line in the presence of 0.5 nM R1881 - cell viability counter screen (AID 1259242); further: nearly all actives have a fitted effect of over 45% in size
Method in brief: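 Counter screen for cytotoxicity run in the same wells as the AR antagonist reporter screen: MDA-kb2 cells were treated 16 hr with test compounds and 0.5 nM R1881, then live-cell protease activity was measured by fluorescence.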

[10] = qHTS assay to identify small molecule HDAC inhibitors (AID 1259364); further: top concentration of the series differs between compounds; nearly all actives have a fitted effect of over 45% in size
Method in brief: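 Luminescence from a cell-permeant luminogenic class I/II HDAC substrate reports endogenous deacetylase activity in intact HCT-116 cells treated with compounds for 2 h.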

[11] = qHTS assay to identify small molecule HDAC inhibitors - cell viability counter screen (AID 1259365)
Method in brief: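 Wild-type HCT-116 cells, 1,500/well, cultured overnight, then compound-treated 2 h at 37 C. Viability measured as ATP luminescence with CellTiter-Glo after 30 min at room temperature.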

[12] = qHTS assay to identify small molecule agonists of the sonic hedgehog signaling (Shh) pathway - cell viability counter screen (AID 1259366); further: nearly all actives have a fitted effect of over 50% in size
Method in brief: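 NIH/3T3-derived Gli1-Luc reporter cells, 2,000 per well, received compound after 4 h and were treated about 23 h at 37C. Viability measured in the same wells by CellTiter-Fluor fluorescence after 1 h.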

[13] = qHTS assay to identify small molecule antagonists of the sonic hedgehog signaling (Shh) pathway - cell viability counter screen (AID 1259367); further: nearly all actives have a fitted effect of over 55% in size
Method in brief: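 Seed 3T3 Gli1-Luc cells at 2,000 per well; incubate 4 hr; add compound in DMSO, then conditioned medium; incubate at 37C with 5% CO2; add CellTiter-Fluor after 23 hr; read fluorescence 1 hr later.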

[14] = qHTS assay to identify small molecule agonists of the sonic hedgehog signaling (Shh) pathway (AID 1259368; calls by dose curve;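 further: NIH/3T3-derived 3T3Gli1-Luc cells carrying a stable Gli1-driven firefly luciferase reporter; series mostly up to about 92 µM; nearly all actives have a fitted effect of over 15% in size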)
Method in brief: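 3T3Gli1-Luc (NIH/3T3 clone, stable Gli1-Luc); 4 hr pre-incubation, then cpd in DMSO 24 hr, 37 C/5% CO2; luciferase reagent 30 min RT; luminescence.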

[15] = qHTS assay to identify small molecule antagonists of the sonic hedgehog signaling (Shh) pathway (AID 1259369; calls by dose curve; further: nearly all actives have a fitted effect of over 45% in size)
Method in brief: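 3T3Gli1-Luc, conditioned-medium-stimulated, 24hr cpd, 37C/5% CO2; Gli1-driven firefly Luc luminescence after 30min RT with luciferase reagent. Cells plated 4hr before cpd.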

[16] = A CellTox Green Cytotoxicity Assay to monitor cytotoxicity in HEK293 cells - 8 hour (AID 1224884); further: nearly all actives have a fitted effect of over 35% in size
Method in brief: as §2

[17] = qHTS RealTime-Glo MT Cell Viability Assay in HepG2 cells - 16 hour (AID 1224885); further: nearly all actives have a fitted effect of over 50% in size
Method in brief: as §3

[18] = molecular target: Androgen receptor (Homo sapiens) (UniProt P10275); assay: qHTS assay to identify small molecule antagonists of the androgen receptor (AR) signaling pathway using the MDA cell line in the presence of 0.5 nM R1881 (AID 1259243); further: nearly all actives have a fitted effect of over 50% in size
Chain of Androgen receptor (Homo sapiens) (P10275 whole entry, looked up): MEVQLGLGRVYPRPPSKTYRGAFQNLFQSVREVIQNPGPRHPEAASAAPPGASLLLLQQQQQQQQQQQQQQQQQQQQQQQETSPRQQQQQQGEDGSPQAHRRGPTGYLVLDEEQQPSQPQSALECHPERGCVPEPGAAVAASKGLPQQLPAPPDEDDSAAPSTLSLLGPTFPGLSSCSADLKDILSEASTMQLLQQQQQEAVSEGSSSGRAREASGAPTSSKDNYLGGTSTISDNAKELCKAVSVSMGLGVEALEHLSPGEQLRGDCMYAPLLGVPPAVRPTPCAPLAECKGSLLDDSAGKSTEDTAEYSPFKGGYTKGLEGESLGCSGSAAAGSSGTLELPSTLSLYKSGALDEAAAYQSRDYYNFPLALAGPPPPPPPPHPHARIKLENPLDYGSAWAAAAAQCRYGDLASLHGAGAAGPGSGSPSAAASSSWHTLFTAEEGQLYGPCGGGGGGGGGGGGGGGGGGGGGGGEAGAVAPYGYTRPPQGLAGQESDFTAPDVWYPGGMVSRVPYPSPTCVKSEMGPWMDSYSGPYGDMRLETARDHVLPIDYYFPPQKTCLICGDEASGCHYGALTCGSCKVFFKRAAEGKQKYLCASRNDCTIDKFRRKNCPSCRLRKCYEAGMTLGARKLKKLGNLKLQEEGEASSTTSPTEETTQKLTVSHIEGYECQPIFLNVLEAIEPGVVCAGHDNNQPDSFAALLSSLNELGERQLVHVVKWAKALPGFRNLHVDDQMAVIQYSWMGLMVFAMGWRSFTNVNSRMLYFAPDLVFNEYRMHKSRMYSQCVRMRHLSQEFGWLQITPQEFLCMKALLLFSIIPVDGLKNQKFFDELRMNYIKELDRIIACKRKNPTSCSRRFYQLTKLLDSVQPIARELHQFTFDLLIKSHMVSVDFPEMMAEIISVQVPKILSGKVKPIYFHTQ
Method in brief: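 Luciferase luminescence is the read-out: compounds are tested for suppressing 0.5 nM R1881-driven MMTV reporter activity in MDA-kb2 cells after 16 hr at 37C.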

[19] = molecular target: Estrogen receptor (Homo sapiens) (UniProt P03372); assay: qHTS assay to identify small molecule antagonists of the estrogen receptor alpha (ER-alpha) signaling pathway using the BG1 cell line in the presence of 0.1 nM 17-beta-estradiol (AID 1259244); further: nearly all actives have a fitted effect of over 50% in size
Chain of Estrogen receptor (Homo sapiens) (P03372 whole entry, looked up): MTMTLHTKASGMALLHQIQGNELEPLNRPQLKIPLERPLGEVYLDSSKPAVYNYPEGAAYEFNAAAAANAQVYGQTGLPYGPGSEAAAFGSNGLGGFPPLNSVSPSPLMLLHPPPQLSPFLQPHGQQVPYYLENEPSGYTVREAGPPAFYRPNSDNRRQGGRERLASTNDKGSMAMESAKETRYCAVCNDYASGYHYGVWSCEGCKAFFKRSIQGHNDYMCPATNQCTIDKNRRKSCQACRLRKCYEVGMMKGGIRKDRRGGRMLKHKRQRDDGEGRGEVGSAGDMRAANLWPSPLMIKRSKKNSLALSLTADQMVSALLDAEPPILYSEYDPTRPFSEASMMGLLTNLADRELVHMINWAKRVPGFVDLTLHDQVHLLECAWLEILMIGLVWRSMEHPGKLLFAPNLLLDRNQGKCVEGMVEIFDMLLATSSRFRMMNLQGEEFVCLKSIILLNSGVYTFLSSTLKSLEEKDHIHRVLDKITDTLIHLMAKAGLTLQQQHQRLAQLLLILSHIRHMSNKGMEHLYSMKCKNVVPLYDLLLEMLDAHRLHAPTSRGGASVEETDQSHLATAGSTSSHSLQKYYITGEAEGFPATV
Method in brief: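 Cells: VM7Luc4E2, endogenous ER-alpha, 4x ERE-luc stable. Pre-culture 5 d, phenol red-free, charcoal-stripped FBS. Plated 24 h, compound + E2 0.1 nM final, 22 h 37C/5% CO2. Readout ONE-Glo luminescence.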

[20] = qHTS assay to identify small molecule phospholipidosis (PLD) inducers (AID 1259344; active means well fitted curve in the direction sought with a large enough effect; an effect the other way counts as inactive or inconclusive)
Method in brief: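 Quantitative HTS in HepG2: compound plus LipidTOX Red dye for 24 h, paraformaldehyde fixation with Hoechst 33342, widefield high-content imaging; amiodarone as positive and DMSO as negative control.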

Measured: Potency

CC1(C)[C@@H]2CC[C@@]1(C)[C@H](O)C2
inactive: [1] | [2] | [3] | [4] | [5] | [6] | [7] | [8] | [9] | [10] | [11] | [12] | [13] | [14] | [15]

O=S(=O)(O)c1cccc(S(=O)(=O)O)c1
inactive: [2] | [16] | [17] | [3] | [4] | [5] | [6] | [7] | [8] | [9] | [18] | [19] | [10] | [11] | [12] | [13] | [14] | [15]

CC1=CC(=O)[C@H]2C[C@@H]1C2(C)C
inactive: [2] | [17] | [3] | [4] | [5] | [6] | [7] | [8] | [9] | [19] | [10] | [11] | [12] | [13] | [14] | [15]

CC(COc1ccccc1)NN (configuration not stated)
inactive: [2] | [3] | [4] | [5] | [6] | [7] | [8] | [9] | [20] | [10] | [11] | [12] | [13] | [14] | [15]

COc1c(N2CCNC(C)C2)c(F)cc2c(=O)c(C(=O)O)cn(C3CC3)c12 (configuration not stated)
inactive: [2] | [3] | [4] | [5] | [6] | [7] | [9] | [20] | [10] | [11] | [12] | [13] | [14]

NC(=O)N1c2ccccc2CC(=O)c2ccccc21
inactive: [2] | [16] | [17] | [3] | [4] | [5] | [6] | [7] | [8] | [9] | [20] | [10] | [11] | [12] | [13] | [14]

Cc1ccc(C(=O)c2ccc(CC(=O)O)n2C)cc1
inactive: [16] | [17] | [3] | [4] | [5] | [6] | [8] | [9] | [18] | [20] | [11] | [12] | [13] | [14] | [15]

Nc1ccn([C@@H]2O[C@H](CO)[C@@H](O)[C@@H]2O)c(=O)n1
inactive: [2] | [16] | [17] | [3] | [4] | [5] | [6] | [7] | [8] | [9] | [10] | [11] | [12]

CC(C)(C)OC(=O)c1cccc(N)c1
inactive: [2] | [17] | [3] | [4] | [5] | [6] | [7] | [8] | [9] | [19] | [10] | [12] | [13] | [14] | [15]

CO[C@@]1(NC(=O)C(C(=O)O)c2ccc(O)cc2)C(=O)N2C(C(=O)O)=C(CSc3nnnn3C)CO[C@@H]21 (some centres not stated)
inactive: [2] | [16] | [3] | [4] | [5] | [6] | [7] | [8] | [9] | [20] | [10] | [11] | [12] | [13] | [14] | [15]

Nc1ccccn1
inactive: [2] | [16] | [17] | [3] | [4] | [5] | [6] | [7] | [8] | [9] | [10] | [11] | [12] | [14] | [15]

O=C(CO)[C@@H](O)[C@H](O)[C@H](O)CO
inactive: [2] | [16] | [17] | [3] | [4] | [5] | [6] | [7] | [9] | [19] | [20] | [10] | [11] | [12] | [14] | [15]

Cc1onc(-c2c(Cl)cccc2Cl)c1C(=O)Cl
inactive: [2] | [16] | [17] | [3] | [4] | [5] | [6] | [7] | [9] | [18] | [10] | [11] | [12] | [14] | [15]

C=CC(C)(CCC=C(C)C)OC(=O)CC (configuration not stated)
inactive: [2] | [16] | [17] | [3] | [4] | [5] | [6] | [7] | [8] | [9] | [19] | [10] | [11] | [12] | [14] | [15]

O=C(CO)[C@@H](O)[C@H](O)[C@@H](O)CO
inactive: [16] | [3] | [4] | [5] | [6] | [8] | [9] | [20] | [10] | [11] | [12] | [13] | [14] | [15]

CCCn1cc[n+](C)c1C
inactive: [2] | [16] | [17] | [3] | [4] | [5] | [6] | [7] | [8] | [9] | [10] | [11] | [12]

C=CCCC(=O)O
inactive: [2] | [16] | [17] | [3] | [4] | [5] | [6] | [7] | [8] | [9] | [19] | [10] | [11] | [12] | [13] | [14] | [15]

CC(C)(N)C#N
inactive: [2] | [16] | [3] | [4] | [5] | [6] | [7] | [8] | [9] | [19] | [10] | [11] | [12] | [13] | [14] | [15]

CCC(C)(CN(C)C)OC(=O)c1ccccc1 (configuration not stated)
inactive: [2] | [16] | [17] | [3] | [4] | [5] | [6] | [7] | [8] | [9] | [20] | [10] | [11] | [12] | [13] | [14] | [15]

O=CN(CCO)CCO
inactive: [2] | [16] | [17] | [3] | [4] | [5] | [6] | [7] | [8] | [9] | [10] | [11] | [12] | [13] | [14] | [15]
